ROC1-CUL1 inh: inhibitors of human ROC1-CUL1 ubiquitin ligase activity | P62877+Q13616 | in vitro K48 di-Ub FRET, acceptor:donor ratio, 45 min | inhibition, % at 10 µM | 0.6% of 140,000 active; in the data active means inhibition above about 25%
* = called active by the depositor. This excerpt belongs to a sample that is enriched for hits.

SMILES | ROC1-CUL1 inh
CC1=NN(c2ccccc2)C(=O)/C1=C/c1cc(C)n(-c2cccc(C(F)(F)F)c2)c1C | 3.3
O=C(O)COc1ccc(CC2=NC(=S)NC2=O)cc1 | 6.8
Cc1cc(/C=C2/C(=O)NC(=S)N(c3ccc(Br)cc3)C2=O)c(C)n1-c1ccccc1 | 8.4
CCOC(=O)N1CC=C2C(C#N)C(=N)C(C#N)(C#N)[C@H](c3cccc(F)c3)[C@H]2C1 (stereo not given in full) | 6.4
O=C(Nc1cc(Cl)ncn1)NC1(C(F)(F)F)Oc2ccccc2O1 | 0.6
N#C/C(=C\c1ccco1)C(=O)c1cccs1 | 57.2*
CCOc1cc(/C=C2\C(=O)NN(c3ccc(I)cc3)C2=O)ccc1O | 0.0
Cc1cccc(Nc2nc3nonc3nc2N2CCC(C)CC2)c1C | -5.3
Cc1nc(N2CCCC2)nc2c1C(=O)CC(C)C2 (stereo not given) | -3.4
CCCc1ccc(Oc2cn[nH]c2-c2ccc(OC)c(C)c2O)cc1 | 2.2
O=C(Nc1ccc(Cl)cc1C(=O)N1CCCC1)c1ccco1 | 9.7
Nc1c(C(=O)Nc2ccccc2C(=O)O)sc2nc3c(cc12)CCCCCC3 | 9.4
CC(=O)Oc1c(/C=C(\C#N)C(N)=O)[nH]c2ccccc12 | 46.8*
CC1CCN(CC(O)Cn2cnc3c2c(=O)n(C)c(=O)n3C)CC1 (stereo not given) | 4.9
O=C(NC1CCCCC1)N1CCCn2c(SCc3ccccc3Cl)nnc21 | 5.7
CCOC(=O)c1c(NC(=O)CCC(=O)O)sc(C)c1-c1ccc(CC(C)C)cc1 | 91.3*
N#Cc1c(-c2ccccc2)cc(-c2ccccc2)nc1SCCN1CCOCC1 | 99.7*
CC1=NN(c2ccccc2)C(=O)/C1=C\c1ccc(C(C)(C)C)cc1 | 39.8*
CCOC(=O)C1=C(C)N=c2s/c(=C\c3cc(Cl)cc(Cl)c3O)c(=O)n2C1c1ccccc1Cl (stereo not given) | -28.9
O=C(Nc1ccc(OCCc2ccccc2)cc1)C1CC1 | -5.8
CC1=NC(=S)NC(c2ccc(Cl)cc2)C1C(=O)Nc1ccccc1Cl (stereo not given) | -6.6
CSc1c(C#N)c(N)nc2c(N=Nc3ccc(S(N)(=O)=O)cc3)c(N)nn12 | 84.4*
CS(=O)(=O)C#Cc1ccccc1 | 51.8*
COc1ccc(NC(=O)CCC2CCN(C3CCSC3)CC2)c(OC)c1 (stereo not given) | -0.3
COC(=O)[C@H]1O[C@H](c2ccccc2)O[C@H]1c1ccccc1 | 1.5
SMILES | ROC1-CUL1 inh
CN=C1CC=C(Br)C=C(C(=O)/C=C/c2cccc(OC)c2)C1=O | 44.1*
COc1cc(OC)c2c(c1)nc(-c1ccccc1)n2C | -7.2
CCCCc1nnc(SCC(=O)Nc2cccc(C(F)(F)F)c2)n1N | 8.6
COC(=O)c1ccc(C2Nc3ccccc3-c3nnc(SCc4ccc(C)cc4)nc3O2)cc1 (stereo not given) | -3.3
O=C1NC(=S)NC(=O)C1=Cc1cc2c(cc1Cl)OCO2 | 2.7
CCN1C(=O)S/C(=C/c2cc(C)n(-c3ccc(S(N)(=O)=O)cc3)c2C)C1=O | 2.5
CCCCC(=O)Nc1cccc2cccc(S(=O)(=O)O)c12 | 94.8*
O=C(Cc1ccc(Cl)cc1)Nc1ccccc1 | 5.9
COc1cc(/C=C2/C(=O)NN(c3ccccc3)C2=O)cc(Br)c1OC(C)=O | -0.7
Cc1ccc(OCCCCN2CCNCC2)c(C(C)(C)C)c1 | 25.1*
CCCCS(=O)(=O)N1CCC(C(=O)Nc2ccccc2Cl)CC1 | 1.2
O=C(OC(C(=O)c1ccccc1)c1ccccc1)c1ccc(Br)o1 (stereo not given) | 2.1
CCCN(CCC)c1ccc(/C=C2/N=C(c3ccccc3)OC2=O)cc1 | 41.9*
C=CCn1c(O)c(C2=c3ccccc3=NC2=O)sc1=N | -5.2
O=C(/C=C/c1ccc(Cl)cc1)NCCCc1ccccc1 | -4.3
COc1ccc(-c2ccccc2NC(=O)C2CCCN2C(=O)CSC)cc1 (stereo not given) | 2.6
Cc1ccc(C(=O)Nc2cnc3sc4c(n3c2=O)CCCC4)cc1 | 1.2
COC12C=CC(CC1)C1C(=O)c3c(OC(=O)OCc4ccccc4)ccc(O)c3C(=O)C12 (stereo not given) | 26.8*
COc1cc(NC(C)=O)c(-c2c(NC(C)=O)cc(OC)c(OC)c2OC)c(OC)c1OC | 5.0
CC(C)=CC(=O)N1CCC(Oc2ccc(C(=O)NCCN(C)C)cc2Cl)CC1 | -1.6
O=c1[nH]cnc2nc(N3CCCC3)ncc12 | 3.8
CN1CC=C2C(C#N)C(=N)C(C#N)(C#N)C(c3ccc(Br)s3)C2C1 (stereo not given) | 44.8*
O=C(COc1ccccc1F)N1CCN(c2ccccc2F)CC1 | 0.4
O=C1C2C(c3ccccc3)OC3(C(=O)c4ccccc4C3=O)C2C(=O)N1c1ccc(F)cc1 (stereo not given) | -4.5
COc1ccc2occ(C(=O)c3coc4ccc(OC)cc34)c2c1 | 1.0
SMILES | ROC1-CUL1 inh
CN1CC=C2C(C#N)C(=N)C(C#N)(C#N)C(c3ccco3)C2C1 (stereo not given) | -4.2
O=S(=O)(Nc1cc(Sc2nnnn2-c2ccccc2)c(O)c2ccccc12)c1ccccc1 | 5.2
O=C(C1CCC(=O)N(C2CCCC2)C1)N1CCCCCCC1 (stereo not given) | 4.8
CCCC(NS(=O)(=O)c1ccc(C)cc1)C(=O)Oc1ccc2ccc(=O)oc2c1 (stereo not given) | 6.0
CCCCCCN1C(=O)/C(=C/c2cc(OC)c(OC)c(OC)c2)N(C)C1=S | 3.3
Cc1ccc(S(=O)(=O)N=C2C=C(C3C(=O)CC(C)(C)CC3=O)C(=O)c3ccccc32)cc1 | -1.9
CN(C)c1cnn(CC(=O)Nc2c(-c3ccccc3)cnn2C)c(=O)c1 | 0.0
COc1ccc(NS(=O)(=O)c2ccc3c(c2)[C@H]2C=CC[C@H]2[C@@H](c2ccc(C(=O)O)cc2)N3)cc1 | 96.7*
CCN=C1CC=C(Br)C=C(C(=O)/C=C/c2ccc(F)cc2)C1=O | 26.7*
COCCN1CCC(CN(Cc2ccncc2)Cc2cccc(OC)c2OC)CC1 | 11.0
O=C(CCCN1C(=O)/C(=C\c2cccc(Br)c2)SC1=S)NNC(=O)c1ccccc1O | 0.6
COc1cccc(N2CC(NC(=O)/C=C\c3ccc(OC)c(OC)c3)CC2=O)c1 (stereo not given) | -12.7
CS(=O)(=O)N1CCN(C(=O)c2c(F)cccc2Cl)CC1 | -8.0
COC(=O)c1ccc(C(=O)OC)c(NC(=O)CCc2ccccc2)c1 | -2.5
CCOc1cc(/C=C2/C(=O)NN(c3ccc(Cl)cc3)C2=O)cc(I)c1OC | 38.7*
Cc1cc(F)ccc1NC(=O)c1sc2nc(-c3ccncc3)ccc2c1N | 2.2
O=C(O)C#CC12CC3CC(CC(C3)C1)C2 | -0.1
Cc1oc(-c2cc(F)ccc2F)nc1CN(C)C(C)c1ccon1 (stereo not given) | 9.4
CN=C1S/C(=C\c2ccc(-c3ccc(Cl)cc3C(=O)O)o2)C(=O)N1C | 2.6
NC(=O)c1ccccc1NC(=O)C1CCCCC1C(=O)O (stereo not given) | 1.5
O=C(CSc1ccc(Cl)cc1)Nc1ccc(N2CCN(C(=O)c3cccs3)CC2)cc1 | -3.7
O=C(O)c1cccc(-c2ccc(-c3nc4sc5c(c4c(=O)[nH]3)CCCC5)o2)c1 | 97.4*
CCOc1cc(C=C2C(=O)NC(=S)NC2=O)cc(Br)c1OCc1ccc(C(=O)O)cc1 | 4.1
Cn1c2ccccc2c2nn3c(SCC(=O)O)nnc3nc21 | 6.6
Cc1cc(C)n(C(=O)CSc2nc(-c3ccccc3)cc(-c3ccc(F)cc3)c2C#N)n1 | 0.3
CCOc1cc(/C=C2\C(=O)NN(c3ccc(Cl)cc3)C2=O)c(Br)c(Br)c1O | 73.2*
Cc1ccc(OCCCCCN2CCNCC2)cc1 | 0.3
CC(C)(C)C1CCc2c(sc(N=Cc3cc([N+](=O)[O-])cs3)c2C#N)C1 (stereo not given) | -4.3
CCCOc1ccc(C2(CNC(=O)Cc3ccc(OC)c(OC)c3)CCCC2)cc1 | -8.7
